Hit rate of the full screen: of about 330,000 compounds, about 4,200 (1.3%) were called active. Inconclusive results (about 6%) are left out. The call rests on the fitted dose curve; in most records, active means well fitted activation curve with a large enough effect; inconclusive means small, poorly fitted or top-dose-only effect; inactive means no such curve, though single readings can be large or run the other way. The entries come from a sample that favours actives as a whole. Where a call stands in place of a potency, no number is given.
Assay: qHTS screen for small molecules that induce genotoxicity in human embryonic kidney (HEK293T) cells expressing luciferase-tagged ELG1; further: nearly all actives have a fitted effect of over 60% in size
Conditions: HEK293T ELG1-luciferase reporter, luminescence, 16 h; series mostly up to 46 µM
In short: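 Step 1: seed 2,000 HEK293T ELG1-luciferase cells per well. Step 2: add compound or DMSO, incubate 16 hr at 37 °C. Step 3: ONE-Glo, 30 min at room temperature, read luminescence.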
Potency means the concentration at half of the fitted maximal effect.

Q: With `CC1CN(C(=S)SCC(=O)c2ccccc2)CC(C)O1` (stereo unspecified) as the compound, how does the Potency read?
A: Its Potency is “inactive”.

Q: With `O=C(CSc1nc2ccccc2c(=O)n1Cc1ccc(F)cc1)NCC1CCCO1` (stereo unspecified) as the compound, how does the Potency read?
A: Its Potency is “inactive”.

Q: For `COc1ccc(-c2csc3nc(-c4ccccc4F)oc(=O)c23)cc1OC`, which Potency is on record?
A: Its Potency is “inactive”.

Q: With `CC(=NCc1ccco1)c1c(C(F)(F)F)[nH]n(-c2nc3ccccc3s2)c1=O` as the compound, how does the Potency read?
A: The Potency was 2.59 µM (active).

Q: With `CCOC(=O)c1oc2ccccc2c1NC(=O)c1cccs1` as the compound, how does the Potency read?
A: Its Potency is “inactive”.

Q: With `Cc1ccc(C(=O)NNC(=O)CSc2nnc3ccccn23)cc1` as the compound, how does the Potency read?
A: Its Potency is “inactive”.

Q: With `Cc1cc(OCc2cc(C(=O)NCc3cc(C(C)C)no3)no2)cc(C)c1Cl` as the compound, how does the Potency read?
A: The Potency was 3.66 µM (active).

Q: For `CC(=O)Nc1ccc(S(=O)(=O)Nc2cccc(NC(=O)C(C)(C)C)c2)cc1`, which Potency is on record?
A: The Potency was “inactive”.

Q: For `Cc1ccnc(SCC(=O)Nc2cccc(S(=O)(=O)N3CCOCC3)c2)n1`, which Potency is on record?
A: Its Potency is “inactive”.

Q: With `Cc1cc(C)cc(NC(=O)N2CCCCCCC2)c1` as the compound, how does the Potency read?
A: The Potency was “inactive”.

Q: With `CCCc1cc(C(=O)Nc2ccc(Cl)cn2)cs1` as the compound, how does the Potency read?
A: The Potency was 2.31 µM (active).

Q: Which Potency does the source give for `O=C(CSc1ccc([N+](=O)[O-])cn1)Nc1ccc(N2CCOCC2)cc1` here?
A: The Potency was “inactive”.

Q: For `COc1ccc(CNC(=O)CNC(=O)c2sc3ccccc3c2Cl)cc1OC`, which Potency is on record?
A: The Potency was “inactive”.

Q: For `Cc1c(C(=O)Nc2cccc(S(=O)(=O)N3CCOCC3)c2)oc2ccccc12`, which Potency is on record?
A: The Potency was “inactive”.

Q: With `O=C1c2ccccc2[C@@H]2C[C@@H](O)[C@H](Nc3ccccc3Cl)CCN12` as the compound, how does the Potency read?
A: Its Potency is “inactive”.

Q: For `CSc1ncccc1C(=O)Nc1cccc(S(=O)(=O)N2CCOCC2)c1`, which Potency is on record?
A: Its Potency is “inactive”.

Q: Which Potency does the source give for `Cc1ccc(C)c(N2CCN(C(=O)CCc3nc(-c4cccc(C(F)(F)F)c4)no3)CC2)c1` here?
A: The Potency was “inactive”.

Q: Which Potency does the source give for `O=C(COc1ccc(Br)cc1F)NCC1(N2CCCCC2)CCCCC1` here?
A: Its Potency is “inactive”.

Q: Which Potency does the source give for `CC[C@@H](C)[C@@H]1CN([C@@H](C)CN2CCC[C@H]2CN2C(N)=NC[C@H]2C(C)C)C(=N)N1CCc1ccc(Cl)c(Cl)c1` here?
A: Its Potency is “inactive”.

Q: For `COc1ccc(S(=O)(=O)N(C)C[C@H]2Oc3c(NC(=O)Nc4ccc5c(c4)OCO5)cccc3C(=O)N([C@H](C)CO)C[C@@H]2C)cc1`, which Potency is on record?
A: The Potency was “inactive”.

Q: For `Cc1cc(C)c2nc(NC(=O)C3CCCO3)sc2c1` (stereo unspecified), which Potency is on record?
A: Its Potency is 3.55 µM (active).

Q: Which Potency does the source give for `CCOc1ccc2nc(N(CCN(C)C)C(=O)c3ccc4ccccc4c3)sc2c1` here?
A: The Potency was “inactive”.

Q: Which Potency does the source give for `CCN(c1ccccc1)S(=O)(=O)c1ccc(C(=O)Nc2ccccc2OC)cc1` here?
A: The Potency was “inactive”.

Q: With `CCOC(=O)COc1cc(O)c2c(=O)cc(-c3ccccc3)oc2c1` as the compound, how does the Potency read?
A: Its Potency is “inactive”.

Q: With `CCCc1cc(=O)[nH]c(SCC(=O)Nc2ccc(C(=O)Nc3ccccc3OC)cc2)n1` as the compound, how does the Potency read?
A: Its Potency is “inactive”.

Q: For `COc1ccccc1CNC(=O)c1ccc(Cl)c(S(=O)(=O)N2CCCC2)c1`, which Potency is on record?
A: Its Potency is “inactive”.

Q: With `O=C(Nc1cccc2ccccc12)c1onc2c1CCCC2` as the compound, how does the Potency read?
A: The Potency was 16.4 µM (active).

Q: Which Potency does the source give for `COc1ccc(NC(=O)CNc2cc(S(=O)(=O)N3CCOCC3)ccc2N2CCOCC2)c(OC)c1` here?
A: Its Potency is “inactive”.

Q: With `O=C(Nc1ccccc1)c1ccco1` as the compound, how does the Potency read?
A: The Potency was “inactive”.

Q: With `COc1cc(C=NNC(=O)c2cccnc2)ccc1OC(=O)c1ccccc1F` as the compound, how does the Potency read?
A: The Potency was “inactive”.

Q: Which Potency does the source give for `Cc1cccc(-n2ncc(Cl)c(Cl)c2=O)c1` here?
A: The Potency was “inactive”.

Q: Which Potency does the source give for `O=C(CCNC(=O)c1ccccc1)NN=Cc1ccc(Br)o1` here?
A: Its Potency is “inactive”.

Q: For `C[C@H](CO)N1C[C@H](C)[C@H](CN(C)C(=O)Nc2ccc(C(F)(F)F)cc2)Oc2c(NC(=O)c3ccncc3)cccc2C1=O`, which Potency is on record?
A: The Potency was “inactive”.

Q: With `Cc1noc(C)c1C(=O)Nc1ccccn1` as the compound, how does the Potency read?
A: The Potency was “inactive”.

Q: For `Cc1cccnc1CC(C)NC(=O)c1cc(COc2cncc(Cl)c2)on1` (stereo unspecified), which Potency is on record?
A: Its Potency is “inactive”.

Q: With `COc1cc(OC)c2c(-c3cccc(-c4cccc(N)c4)c3)cc(=O)oc2c1` as the compound, how does the Potency read?
A: The Potency was “inactive”.

Q: With `Cc1noc(C)c1NC(=O)Nc1cccc2c1O[C@H](CN(C)C(=O)Nc1ccccc1)[C@@H](C)CN([C@H](C)CO)C2=O` as the compound, how does the Potency read?
A: The Potency was “inactive”.

Q: With `CCN(CC(=O)NC(C)C)C(=O)c1cc(S(=O)(=O)N2CCCCC2)ccc1N1CCCCC1` as the compound, how does the Potency read?
A: Its Potency is “inactive”.

Q: With `Cc1noc(C)c1-c1ccc2ncnc(NC(C)c3ccco3)c2c1` (stereo unspecified) as the compound, how does the Potency read?
A: Its Potency is 16.4 µM (active).

Q: With `O=C(c1noc2c1CCCC2)N1CCc2ccccc2C1` as the compound, how does the Potency read?
A: Its Potency is 20.6 µM (active).

Q: Which Potency does the source give for `COc1cc(/C=N/N2CCN(c3ccccc3)CC2)ccc1OC(C)=O` here?
A: The Potency was “inactive”.

Q: Which Potency does the source give for `CCOc1cccc(/C=C/c2ccc3ccccc3n2)c1OC(C)=O` here?
A: The Potency was 0.366 µM (active).

Q: Which Potency does the source give for `CCOc1ccc(NC(=O)c2ccc(NC(=O)COC(=O)c3ccc(NC(=O)CC#N)cc3)cc2)cc1` here?
A: Its Potency is 5.17 µM (active).

Q: Which Potency does the source give for `COc1c(O)cc2oc(-c3ccc(O)c(O)c3)cc(=O)c2c1O` here?
A: The Potency was 20.6 µM (active).

Q: For `COc1cccc(NC(=O)CSc2nnc(C3CCCCC3)n2N)c1`, which Potency is on record?
A: The Potency was “inactive”.

Q: Which Potency does the source give for `COc1cc(OC)cc(C(=O)NNC(=O)Cc2cccs2)c1` here?
A: Its Potency is “inactive”.

Q: With `C/C(CC(=O)Nc1ccc(N(C)C)cc1)=N\NC(=O)c1ccccc1F` as the compound, how does the Potency read?
A: Its Potency is “inactive”.

Q: For `CCC1CCCCN1C(=S)NC(=O)c1ccco1` (stereo unspecified), which Potency is on record?
A: Its Potency is “inactive”.

Q: With `Cc1ccc(C(=O)Nc2ccccc2-c2ccccc2)cc1S(=O)(=O)Nc1ccccc1` as the compound, how does the Potency read?
A: Its Potency is “inactive”.

Q: With `COC(=O)c1oc2ccc(Br)cc2c1NC(C)=O` as the compound, how does the Potency read?
A: The Potency was “inactive”.

Q: For `C=CC[C@@H](CC(=O)NCCO)C(=O)N[C@H](C)COC(=O)[C@@H](CC=C)CC(=O)OC(C)(C)C`, which Potency is on record?
A: Its Potency is “inactive”.
